# High-throughput results: PubChem, National Center for Advancing Translational Sciences (NCATS)
# Pol kappa inh-1 – inhibitors of human DNA polymerase kappa. Q9UBT6. purified Pol kappa, fluorescent DNA synthesis assay, 10 min. Potency, µM (series often up to 107 µM), for the others: at the top dose activity, negative = inhibition, most hits filed as inhibitors. actives 0.53% (n = 400,000). AID 588579; note: % is set by controls: 0 for no effect and ±100 for the full control effect
#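 Enzyme at 10 nM met test compounds for 15 min at room temperature. Substrate addition (50 nM final) began the reaction, which was monitored by fluorescence at 0 and 10 min.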
# FEN1 inh-1 – inhibitors of human flap endonuclease 1; P39748; Recombinant FEN1 flap cleavage, fluorescence, 15 min; AID 588795; Potency, µM (series often up to 114 µM), inactives show top-dose activity change, negative = inhibition, actives largely listed as inhibitors; actives 0.35% (n = 390,000); note: % is set by controls: 0 for no effect and ±100 for the full control effect; nearly all actives have a fitted effect of over 65% in size
#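 Nuclease activity of 10 nM FEN1 was measured after 15 min of room-temperature exposure to titrated compounds, by adding 50 nM flap substrate and reading plates at 0 and 15 min.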
# Pol beta inh – DNA polymerase beta (human) inhibition; P06746; Pol beta primer extension/strand displacement, fluorescence kinetic; Potency, µM (top dose mostly 114 µM), without a hit: at the top dose activity change, negative = inhibition, most hits filed as inhibitors; actives 1.3% (n = 340,000); note: % is set by controls: 0 for no effect and ±100 for the full control effect
#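 Kinetic readout of DNA synthesis with strand displacement by Pol beta. Compound and 10 nM enzyme sit 15 min at room temperature; 50 nM substrate starts the reaction, read immediately and at 10 min.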
# Pol iota inh – DNA polymerase iota (human) inhibition; Q9UNA4; Pol iota fluorescent replication assay, 10 min; Potency, µM (series often up to 115 µM), for inactives: top-dose activity, negative = inhibition, hits mostly inhibitors; actives 1% (n = 390,000); AID 588590
#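 Fluorescent replication assay read twice, at 0 min and 10 min after adding 50 nM (final) substrate. Enzyme (10 nM) and compounds were first incubated 15 min at room temperature; enzyme-free buffer wells were negative controls.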
# Pol eta inh-1 – blocks human DNA polymerase eta activity; Q9Y253; recombinant Pol eta, fluorescent DNA replication assay; Potency, µM (doses to about 114 µM), for inactives: at the highest dose activity change, negative = inhibition, most hits filed as inhibitors; actives 1.2% (n = 390,000); AID 588591; note: % is set by controls: 0 for no effect and ±100 for the full control effect
# Target sequence (Q9Y253 whole entry, looked up): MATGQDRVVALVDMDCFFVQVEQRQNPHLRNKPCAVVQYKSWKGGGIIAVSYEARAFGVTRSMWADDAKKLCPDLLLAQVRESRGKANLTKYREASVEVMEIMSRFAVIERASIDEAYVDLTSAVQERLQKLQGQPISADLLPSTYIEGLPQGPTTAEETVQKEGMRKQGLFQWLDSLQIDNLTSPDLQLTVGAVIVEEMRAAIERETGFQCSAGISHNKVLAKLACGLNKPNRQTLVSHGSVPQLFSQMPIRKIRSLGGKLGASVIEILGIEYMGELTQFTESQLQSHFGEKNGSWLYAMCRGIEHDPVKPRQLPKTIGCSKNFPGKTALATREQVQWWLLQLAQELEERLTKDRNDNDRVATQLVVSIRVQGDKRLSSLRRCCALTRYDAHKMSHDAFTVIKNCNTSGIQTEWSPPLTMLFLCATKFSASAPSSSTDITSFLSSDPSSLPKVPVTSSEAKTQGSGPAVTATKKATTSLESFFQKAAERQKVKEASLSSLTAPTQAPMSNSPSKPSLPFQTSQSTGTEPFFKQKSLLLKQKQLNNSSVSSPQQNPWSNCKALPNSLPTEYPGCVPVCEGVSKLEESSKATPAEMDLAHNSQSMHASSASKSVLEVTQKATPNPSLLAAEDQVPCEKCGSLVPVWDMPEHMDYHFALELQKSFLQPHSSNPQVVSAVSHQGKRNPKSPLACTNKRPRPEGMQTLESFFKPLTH
#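 Fluorescent replication assay: 50 nM final substrate added after a 15 min room-temperature compound preincubation with 10 nM enzyme. Signal taken at 0 min and again at 10 min.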
# TDP1 block – inhibitors of human tyrosyl-DNA phosphodiesterase TDP1; actives 0.28% (n = 350,000); recombinant TDP1, AlphaScreen DNA substrate cleavage; Q9NUW8; Potency, µM (doses to about 130 µM), inactives show at the top dose activity change, negative = inhibition, hits mostly inhibitors; note: % is set by controls: 0 for no effect and ±100 for the full control effect; nearly all actives have a fitted effect of over 40% in size
#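 Here, a 5' biotin and 3' phosphotyrosine-FITC DNA oligonucleotide reports Tdp1 activity: intact substrate bridges AlphaScreen beads, while cleavage leaves a 3' phosphate and drops signal. All incubations at room temperature.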
# POLI cherry-pick – Human Pol iota inhibitor confirmatory assay. shares compounds with Pol kappa inh-1. Pol iota primer extension, TAMRA/BHQ fluorescence. Potency, µM, hits mostly inhibitors. actives 77% (n = 1,500). AID 720496
# Pol kappa inh-2 – confirmation of human DNA polymerase kappa inhibitors; AID 720501; shares compounds with Pol eta inh-1; Potency, µM, actives largely listed as inhibitors; purified Pol-kappa, fluorescent strand-displacement substrate; actives 76% (n = 920)
# Pol eta inh-2 – confirmation of human DNA polymerase eta inhibitors; Potency, µM, most hits filed as inhibitors; actives 64% (n = 2,600); Pol eta primer extension, TAMRA/BHQ fluorescence, 10 min; shares compounds with Pol eta inh-1; AID 720502
# FEN1 inh-2 – confirmation of human FEN1 inhibitors; AID 720498; shares compounds with FEN1 inh-1; FEN1 flap cleavage, TAMRA/BHQ2 fluorogenic DNA substrate; actives 79% (n = 880); Potency, µM, actives largely listed as inhibitors; note: nearly all actives have a fitted effect of over 60% in size
# Active calls of the source: *; u = inconclusive; x = not tested or not shown; [ ] = dose if it differs, or a comment. Sampled rows, rich in hits. Any-hit rate of the full collection: about 2.4%. Calls come from the whole dose curve; as a rule, active = well fitted curve in the direction sought with a large enough effect; inconclusive = small, poorly fitted or top-dose-only effect, or another doubt; inactive = no such curve, though single readings can be large; an effect the other way counts as inactive or inconclusive. Potency is the fitted concentration of half-maximal effect.
SMILES,Pol kappa inh-1,FEN1 inh-1,Pol beta inh,Pol iota inh,Pol eta inh-1,TDP1 block,Pol kappa inh-2,Pol eta inh-2,others
NC(CSC1(c2ccc(Cl)cc2)c2ccccc2-c2ccccc21)C(=O)O (stereo not given),-8.8%,1.4%,x,u,u,x,x,u,
O=c1cc(-c2ccc(O)c(-c3c(O)cc(O)c4c(=O)cc(-c5ccc(O)cc5)oc34)c2)oc2cc(O)cc(O)c12,79.4µM*,44.7µM*,-21.6%,31.6µM*,17.8µM*,6.6%,x,33.8*,FEN1 inh-2=47.8*
CC(c1ccccc1)N1C(=O)c2ccc(C(=O)Nc3ccc(Br)cc3C(=O)O)cc2C1=O (stereo not given),-8.3%,-32.1%,14.0%,-12.6%,50.1µM*,1.6%,x,75.7*,
Cc1ccccc1NS(=O)(=O)c1ccc2[nH]cc(C(=O)NCCc3ccccc3)c(=O)c2c1,-8.5%[60.1 µM],6.1%,44.7µM*,u,31.6µM*,u,x,47.8*,POLI cherry-pick=u
Cc1ccc(OCC(=O)c2c(N)n(C)c(=O)n(C)c2=O)c([N+](=O)[O-])n1,35.5µM*,u,x,10µM*,11.2µM*,3.16µM*,10.6*,30.1*,POLI cherry-pick=33.6*
CC(C)c1nc(N2CCN(C(=O)c3ccccc3)CC2)c(C#N)c2c1COC(C)(C)C2,-9.1%,-18.5%,-2.0%,u,-6.1%,4.4%,x,x,
CCCn1c(SCC(=O)Nc2ccc(Cl)cn2)nnc1C1CC1,-5.6%,20.3%,u,42.3%,-12.4%,3.2%,x,x,
O=C(NCc1ccccc1)c1ccc2c(=O)[nH]c3c(C(=O)NCC4CCCO4)sc(=S)n3c2c1 (stereo not given),-14.7%,-24.1%,u,38.5%,u,0.0%,x,u,
CCOc1ccc(CNC(=O)C2Cc3ccccc3N2C(=O)CC)cc1OC (stereo not given),-15.6%[60.1 µM],-1.9%,14.2%,-4.1%,0.9%,1.2%,x,x,
O=C(COc1ccc([N+](=O)[O-])cc1)NCc1cccnc1,-7.6%,-3.5%,16.1%,8.4%,-20.3%,4.3%,x,x,
O=C(CCCc1nc2ccccc2s1)NCc1ccccc1,10.2%,-2.4%,u,20.4%,-16.5%,7.9%,x,x,
O=c1c2cc(O)c(O)cc2oc2cc(O)c(C3OC(CO)C(O)C(O)C3O)c(O)c12 (stereo not given),3.98µM*,-17.2%,x,u,8.91µM*,12.9%,7.52*,19*,POLI cherry-pick=15*;FEN1 inh-2=u
COc1ccc(-c2cc(C(=O)OCC(=O)N3CCOCC3)c3ccccc3n2)cc1,-12.3%,-28.8%,x,17.4%,-7.7%,-4.6%,x,x,
CC(C)(C)c1ccc(S(=O)(=O)c2cnc(SCC(=O)Nc3ccc(F)c(Cl)c3)[nH]c2=O)cc1,u,50.1µM*,79.4µM*,u,28.2µM*,x,x,u,POLI cherry-pick=u
O=C(O)CCCNc1cc(N2CCN(C3CCCCC3)CC2)c2noc3c2c1C(=O)c1ccccc1-3,u,u,20µM*,u,2.7%,-5.9%,x,u,FEN1 inh-2=u
Cc1c(Cl)cccc1NS(=O)(=O)c1ccc2c(c1)C1C=CCC1C(c1ccc(C(=O)O)cc1)N2 (stereo not given),2.82µM*,25.1µM*,22.4µM*,u,2µM*,x,x,6.75*,POLI cherry-pick=37.7*;FEN1 inh-2=60.1*
Cc1nnc(N2C(=O)c3oc4ccccc4c(=O)c3C2c2ccco2)s1 (stereo not given),u,-26.4%,20µM*,u,u,x,x,u,POLI cherry-pick=u
COc1cc(NS(=O)(=O)c2ccc([N+](=O)[O-])cc2)c2ncccc2c1,x,x,x,x,x,23.8%,x,x,
O=C(Nc1cc([N+](=O)[O-])ccc1O)c1cccc(C(=O)Nc2cc([N+](=O)[O-])ccc2O)c1,-24.8%,u,-1.4%,16.5%,u,x,x,u,
